# TGFb SMAD3 inh = blocks TGF-b signaling; Potency, µM (series often up to 46.1 µM), for the others: top-dose activity, negative = inhibition, actives largely listed as inhibitors; AID 588855; actives 1.2% (n = 410,000); HepG2 CAGA-GFP TGF-b/SMAD3 reporter, GFP fluorescence, 18 h; TGF-beta stimulated, 500 pg/mL final; note: potency is the fitted concentration of half-maximal effect; % is set by controls: 0 for no effect and ±100 for the full control effect; nearly all actives have a fitted effect of over 65% in size
#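 TGF-beta reporter screen: HEPG2 CAGA-GFP, 1% FBS, 500 pg/mL TGF-beta final, 18 h; per-cell GFP summed per well; curves fitted and categorized by class.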
# S-ASM inh = inhibitors of human secretory acid sphingomyelinase; AID 504937; actives 0.006% (n = 340,000); placental ASM, HMU-PC fluorogenic substrate, 60 min; Potency, µM (top dose mostly 57.5 µM), for the others: at the top dose activity change, negative = inhibition, usual class: inhibitors; P17405; note: potency is the fitted concentration of half-maximal effect
# Target sequence (P17405 47-631 limits assumed): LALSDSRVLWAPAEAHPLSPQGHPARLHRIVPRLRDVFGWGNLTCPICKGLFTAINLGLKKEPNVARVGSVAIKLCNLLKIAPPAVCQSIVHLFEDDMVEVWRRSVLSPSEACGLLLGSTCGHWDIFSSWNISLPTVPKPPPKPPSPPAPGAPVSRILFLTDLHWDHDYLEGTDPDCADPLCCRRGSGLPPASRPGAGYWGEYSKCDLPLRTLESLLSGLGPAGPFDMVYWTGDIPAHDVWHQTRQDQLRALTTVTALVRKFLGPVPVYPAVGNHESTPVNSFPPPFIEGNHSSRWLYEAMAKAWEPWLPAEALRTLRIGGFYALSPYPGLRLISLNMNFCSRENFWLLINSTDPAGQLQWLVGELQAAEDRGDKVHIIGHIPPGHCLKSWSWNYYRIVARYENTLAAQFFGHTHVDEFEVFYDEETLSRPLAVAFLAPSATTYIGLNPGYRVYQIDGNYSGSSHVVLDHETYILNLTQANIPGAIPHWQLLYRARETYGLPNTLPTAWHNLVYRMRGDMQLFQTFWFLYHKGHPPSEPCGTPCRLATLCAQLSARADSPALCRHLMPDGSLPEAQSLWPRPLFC
#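 Fluorescence read-out (Ex 386 nm, Em 447 nm) after stopping the reaction at pH 10. Enzyme: ASM from human placenta; substrate HMU-PC0, 9 uM final; 60 min, 37 °C. Compound preincubation 10 min, ambient temperature.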
# DT40 TDP1 no CPT = qHTS for Inhibitors of human tyrosyl-DNA phosphodiesterase 1 (TDP1): qHTS in cells in absence of CPT; DT40 Tdp1-/- hTDP1 cells, no CPT, ATP luminescence, 48 h; AID 686978, 2013; actives 15% (n = 420,000); Potency, µM (highest dose often 46.2 µM), for the others: at the highest dose activity change, negative = growth inhibition, most hits filed as inhibitors; note: potency is the fitted concentration of half-maximal effect; % is set by controls: 0 for no effect and ±100 for the full control effect; nearly all actives have a fitted effect of over 55% in size
#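 A cellular qHTS used chicken DT40 cells lacking endogenous Tdp1 but carrying stably transfected human TDP1. Compounds were applied without camptothecin, and cell growth kinetics were judged by ATP-dependent luminescence after ≥48 hr.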
# TDP1 cell CPT = growth inhibition of DT40 Tdp1-/-;hTDP1 cells with camptothecin (screen for TDP1 inhibitors). chicken DT40 Tdp1-/-;hTDP1 cells + 20 nM CPT, ATP luminescence, 48 h. Potency, µM (highest dose often 46.2 µM), inactives show top-dose activity change, negative = growth inhibition, usual class: inhibitors. actives 12% (n = 420,000). AID 686979; note: potency is the fitted concentration of half-maximal effect; % is set by controls: 0 for no effect and ±100 for the full control effect; nearly all actives have a fitted effect of over 55% in size
#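 Chicken DT40 Tdp1-/- cells stably complemented with human TDP1 were seeded at 400 cells/well in medium containing 20 nM camptothecin, exposed to pin-transferred compounds, and grown at 37 °C for at least 48 hr. Viability was read as ATP luminescence.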
# IL-1B inflam inh = inflammasome signaling inhibition, IL-1 beta readout; THP-1 LPS/ATP IL-1B secretion, AlphaLISA, 16 h; hits give low values; activity change, % at 57.5 µM; actives 4.7% (n = 360,000); AID 743279; in the data active = activity change below about -50%; inconclusive = mostly about -30% to -49%; note: % is set by controls: 0 for no effect and ±100 for the full control effect
#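 THP-1 cells pretreated 1 hr with compounds (up to 57.5 uM final), then stimulated with LPS (250 ng/mL final) plus ATP (1.25 mM final); secreted IL-1B measured by AlphaLISA after 16 hr, decreased signal indicating inhibition.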
# HepG2 viability = counter-screen for TGF-b inhibitors: cytotoxicity in HepG2 cells. actives 0.76% (n = 410,000). Potency, µM (titrated, usually from 46.1 µM), without a hit: top-dose activity change, negative = cytotoxicity, usual class: cytotoxic. HepG2 CAGA-GFP viability, ATP luminescence, 18 h; note: potency is the fitted concentration of half-maximal effect
#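 HepG2 CAGA-GFP cells (1000/well, DMEM with 1% FBS) received compound, then TGF-beta at 500 pg/mL final, and were incubated 18 hours at 37 degrees C. Viability was read by CellTiter-Glo luminescence. Media-only wells were set as complete cell-killing and DMSO as no toxicity.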
# Numbers without * were called inactive; u = inconclusive; x = no result shown; ! = repeats disagree. Hits are enriched below; roughly 19% of the tested compounds scored in any of these assays. Unless noted, calls come from the whole dose curve; as a rule, active = well fitted curve in the direction sought with a large enough effect; inconclusive = small, poorly fitted or top-dose-only effect, or another doubt; inactive = no such curve, though single readings can be large; an effect the other way counts as inactive or inconclusive.
SMILES,TGFb SMAD3 inh,S-ASM inh,DT40 TDP1 no CPT,TDP1 cell CPT,IL-1B inflam inh,HepG2 viability
CC1CCc2onc(C(=O)O)c2C1 (configuration not stated),11.7%,2.0%,1.0%,4.5%,19.1,-2.7%
COc1ccc(Nc2cc(C)c3cc([N+](=O)[O-])ccc3n2)cc1,u,u,u,u,-20.6,-19.8%
O=C(CSc1ccncc1)NCC1Cc2cccc(-c3cncnc3)c2O1 (configuration not stated),x,x,-26.9%,u,x,x
CCCCC1=CC2=C(c3ccco3)C(=O)C(C)(OC(=O)c3ccc(OC)cc3)C(=O)C2=CN1C1CCCCC1 (configuration not stated),2.3%,-10.1%,4.61µM*,4.61µM*,-13.7,-21.3%
FC(F)(F)c1nnc(-c2ccccc2)nc1N1CCOCC1,25.4%,-3.1%,-9.6%,-1.8%,4.5,-15.8%
O=c1[nH]c(=S)c2n[nH]nc2[nH]1,2.8%,x,-23.0%,7.6%,x,19.3%
Cc1ccc(S(=O)(=O)NCC(=O)OCN2C(=O)c3ccccc3C2=O)cc1,-1.6%,-2.3%,20.6µM*,u,17.0,-4.4%
Cc1ccc(-c2nc(CSCC(=O)N3CCN(c4ccccn4)CC3)c(C)o2)cc1,u,3.5%,20.6µM*,18.4µM*,-15.5,1.3%
COc1cccc(OC)c1OCCNCC1CSc2ccccc2O1 (configuration not stated),-17.8%,0.0%,10.3µM*,20.6µM*,-3.7,-41.5%
CCOC(=O)c1cc(C#N)c(SC)nc1-c1ccccc1,6.1%,-9.1%,u,u,-9.1,6.8%
Cc1csc(Sc2nc3c(c(=O)[nH]c(=O)n3C)n2Cc2ccccc2Cl)n1,2.9%,4.1%,u,u,-27.2,2.7%
Cc1ccc(NCCC(=O)c2cccs2)cc1Cl,-1.5%,-1.1%,9.2µM*,7.31µM*,0.0,-3.9%
COc1ccccc1NC(=O)Cn1nc(Cc2cccnc2)c2ccccc2c1=O,2.9%,0.1%,-10.4%,-2.3%,-4.2,5.2%
O=[N+]([O-])c1c(NCCCO)cc(SCc2ccco2)c2nonc12,11.2µM*,-6.0%,20.6µM*,14.6µM*,-97.2*,-55.1%
CC(=O)N1c2ccc(S(=O)(=O)N3CCC(C(=O)N4CC(C)CC(C)C4)CC3)cc2CC1C (configuration not stated),-0.6%,-1.9%,u,20.6µM*,-13.7,2.8%
OCCC1CN(Cc2cc(F)ccc2-n2cccn2)CCN1C1CCCC1 (configuration not stated),13.5%,1.1%,15.3%,-5.2%,-7.2,0.7%
COc1ccc(NC(=O)CN(C)C(=O)COc2ccccc2Cc2ccccc2)cc1,u,-9.7%,18.4µM*,25.9µM*,-2.6,-30.3%
Cc1ccc2nc(N(Cc3cccnc3)C(=O)CCOc3ccccc3)sc2c1,2.3%,x,u,u,x,4.6%
COc1ccc(OC)c(C2C(C(=O)Nc3ccc(C)cc3)=C(C)Nc3nnnn32)c1 (configuration not stated),19.0%,x,x,x,x,-1.5%
COCCCNC(=O)CCc1c(C)nc2cc(-c3ccc(Cl)cc3)nn2c1C,22.5%,x,u,18.4µM*,x,-1.0%
CC[C@H]1c2[nH]c3ccccc3c2C[C@H]2C(=O)N(c3ccc(F)cc3)C(=O)N21,21.1%,-6.8%,u,u,-6.2,-3.9%
COc1cc(Cl)c(C)cc1Nc1c2c(nc3ccccc13)CCC2,15.8µM*,x,1.46µM*,2.06µM*,x,11.2µM*

# Assay outcomes (PubChem BioAssay)
